A short description of test [1]: CCTE_Shafer_MEA_dev_active_electrodes_number: CCTE's Neural Network Formation Assay for Number of Active Electrodes, Shafer Lab (AID 2284040; active = hit-call score of the fitted dose curve at least 0.9, where 1 is the maximum;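 as to AC50: potency for loss of active electrodes versus DMSO so lower counts are hits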). In outline: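 Counts electrodes per well firing at least 5 spikes/min, recorded on days 5, 7, 9 and 12 in rat cortical cultures dosed continuously from plating (treatment refreshed DIV 5, 9). Value is the area under the curve over recordings, fitted downward relative to DMSO.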

A short description of test [2]: CCTE_Shafer_MEA_dev_burst_rate: CCTE's Neural Network Formation Assay for Burst Rate, Shafer Lab (AID 2284042). In outline: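 Cells plated, treated day 0; recorded DIV 5, 7, 9, 12; fed and re-treated DIV 5, 9. Endpoint: bursts per recording time, active-electrode well mean, trapezoidal AUC, fitted in decreasing direction against DMSO baseline.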
The nature of test [3]: CCTE_Shafer_MEA_dev_bursting_electrodes_number: CCTE's Neural Network Formation Assay for Number of Bursting Electrodes, Shafer Lab (AID 2284043; active = hit-call score of the fitted dose curve at least 0.9, where 1 is the maximum;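 as to AC50: potency is for loss of bursting electrodes relative to DMSO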). In outline:
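Rat cortical primary neurons, 48-well MEA, 16 electrodes/well; dosing DIV 0–12, re-dosed with full media change DIV 5, 9. Recordings DIV 5/7/9/12, AxIS adaptive spike detector; bursting electrode = ≥1 burst/2 min. AUC across days; loss of signal vs DMSO.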

Test [4] can be described thus: CCTE_Shafer_MEA_dev_per_burst_interspike_interval: CCTE's Neural Network Formation Assay for Burst Interspike Interval, Shafer Lab (AID 2284044). The procedure, abridged:
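Readout is the average time between spikes inside single-electrode bursts, taken as a well mean across bursting electrodes. Cortical neurons from rat developed networks on MEA plates under continuous 12-day exposure; recordings on days 5, 7, 9 and 12 were integrated by trapezoidal AUC.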

Test [5] can be described thus: CCTE_Shafer_MEA_dev_burst_duration_mean: CCTE's Neural Network Formation Assay for Mean Burst Duration, Shafer Lab (AID 2284045).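 As to AC50: curve fitted for loss meaning shorter burst duration than DMSO.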 The procedure, abridged:
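Rat cortical cultures, 1.5 x 10^5 cells/well with laminin drop; continuous dosing days 0–12, media plus treatment refreshed DIV 5, 9. AxIS adaptive spike detection; mean single-electrode burst duration, AUC over four recordings, negative direction vs DMSO.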

Test [6] can be described thus: CCTE_Shafer_MEA_dev_inter_network_spike_interval_mean: CCTE's Neural Network Formation Assay for Mean Inter-network Spike Interval, Shafer Lab (AID 2284047). In outline: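 Rat cortical cultures, 1.5 x 10^5 cells/well on 48-well MEA plates; continuous exposure days 0–12, medium and compound refreshed DIV 5, 9. Mean time between consecutive network-spike peaks; AUC across DIV 5/7/9/12; DMSO baseline, negative fitting direction.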

Test [7] is described as follows: CCTE_Shafer_MEA_dev_network_spike_number: CCTE's Neural Network Formation Assay for Number of Network Spikes, Shafer Lab (AID 2284048).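 As to AC50: fit as a loss of signal meaning fewer network spikes than DMSO.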 In outline:
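Rat cortical primary cultures on 48-well MEA (16 electrodes/well); continuous exposure DIV 0–12, full medium and treatment exchange DIV 5, 9. Readout: network spike count, AxIS adaptive detection, recordings DIV 5/7/9/12 collapsed to AUC; loss-of-signal fit, DMSO baseline.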

Test [8] is described as follows: CCTE_Shafer_MEA_dev_network_spike_peak: CCTE's Neural Network Formation Assay for Mean Number of Electrodes in Network Spike, Shafer Lab (AID 2284049).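 As to AC50: fitted for loss of signal meaning fewer electrodes in network spikes than DMSO.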 In outline:
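Network-spike peak electrode count from recordings on days 5, 7, 9 and 12 was combined as trapezoidal area under the curve. Rat cortical cultures were treated continuously from plating, with compound renewed at each feed (DIV 5, 9); fits versus DMSO.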

The nature of test [9]: CCTE_Shafer_MEA_dev_spike_duration_mean: CCTE's Neural Network Formation Assay for Mean Spike Duration, Shafer Lab (AID 2284051).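 As to AC50: potency for a decrease in mean network spike duration versus DMSO.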 The procedure, abridged: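 Readout is the average length of network spikes, clustered firing across electrodes, summed over DIV 5, 7, 9 and 12 as area under the curve. Neurons from rat cortex developed networks on MEA plates under continuous 12-day exposure.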

Test [10] in a line: CCTE_Shafer_MEA_dev_network_spike_duration_std: CCTE's Neural Network Formation Assay for Standard Deviation of Network Spike Duration, Shafer Lab (AID 2284052).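 Also: hits are decreases in network spike duration SD versus DMSO vehicle.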 The procedure, abridged:
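Read-out is the trapezoidal area-under-the-curve across recordings made on days 5, 7, 9 and 12, fitted in the negative direction against DMSO baseline. Neurons were primary rat cortical cells treated from day 0, with treatment renewed at each feed.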

Test [11] in a line: CCTE_Shafer_MEA_dev_per_network_spike_spike_number_mean: CCTE's Neural Network Formation Assay for Mean Number of Spikes in a Network Spike, Shafer Lab (AID 2284053). The procedure, abridged: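 Continuous twelve-day exposure of developing rat cortical networks grown over 16 microelectrodes per well; spontaneous firing is captured at four time points, and the per-network-spike spike number is integrated over development by trapezoidal AUC.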

Test [12] in a line: CCTE_Shafer_MEA_dev_per_network_spike_spike_percent: CCTE's Neural Network Formation Assay for Percent of Spikes in a Network Spike, Shafer Lab (AID 2284054). The procedure, abridged: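 Read-out: percent of spikes falling in a 0.05 s window at network-spike peak, from spontaneous MEA recordings on days 5, 7, 9 and 12; trapezoidal AUC; loss of signal versus DMSO. Rat cortical cultures, compound present throughout.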

A short description of test [13]: CCTE_Shafer_MEA_dev_LDH: CCTE's Lactate Dehydrogenase Assay for Cytotoxicity in the Neural Network Formation Assay, Shafer Lab (AID 2284068; active = hit-call score of the fitted dose curve at least 0.9, where 1 is the maximum;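 also: exposure for twelve days from plating with re-dosing on DIV 5 and 9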). The procedure, abridged:
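Cytotoxicity companion to network-formation recordings: rat cortical neurons received compound over 12 days of development, re-dosed at DIV 5 and 9 feeds. Viability was inferred from LDH enzyme activity relative to DMSO.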

Test [14] is described as follows: CCTE_Deisenroth_AIME_384WELL_CTox_Active: Cytotoxicity Assessment (CTOX) in CCTE's 384-well Estrogen Receptor Transactivation Assay with AIME metabolic competence (metabolism positive), Deisenroth Lab (AID 2284037; active = hit-call score of the fitted dose curve at least 0.9, where 1 is the maximum;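 also: chemicals first conditioned 2 h by alginate-bound induced rat liver S9 before cells; activity means signal loss indicating cell death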). The procedure, abridged:
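Chemicals pre-incubated 2 hours with alginate-immobilised phenobarbital/beta-naphthoflavone-induced male Sprague Dawley rat liver S9, then conditioned medium applied 24 hour to VM7Luc4E2 cells. Viability by fluorogenic protease substrate; 10-point series 0.002 - 200 uM.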

In test [15] the target is Estrogen receptor (Homo sapiens) (UniProt P03372). Put plainly: CCTE_Deisenroth_AIME_384WELL_LUC_Inactive: CCTE's 384-well Estrogen Receptor Transactivation Assay without AIME metabolic competence (ERTA luciferase; metabolism negative), Deisenroth Lab (AID 2284038; active = hit-call score of the fitted dose curve at least 0.9, where 1 is the maximum;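 also: VM7Luc4E2 breast cells given medium preincubated 2 h with S9-free microspheres; hits raise estrogen receptor luciferase signal so potencies reflect agonists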). The procedure, abridged:
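VM7Luc4E2 ER transactivation, luciferase bioluminescence after 24 h, using medium pre-incubated 2 h with S9-free alginate microspheres. Concentrations 0.002–200 uM; gain of signal fitted relative to 17beta-estradiol.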

Test [16] shares this target. Put plainly: CCTE_Deisenroth_AIME_384WELL_LUC_Shift: CCTE's 384-well Estrogen Receptor Transactivation Assay with AIME metabolic competence data shift (ERTA luciferase; difference in metabolism positive and negative), Deisenroth Lab (AID 2284041).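 Also: shift is response with S9 minus without S9 so positive means metabolism raised ER signal.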 In outline:
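Chemicals (0.002–200 uM, 10 points) pre-incubated 2 h with alginate-encapsulated induced male Sprague Dawley rat liver S9 or S9-free, then medium applied 24 h to VM7Luc4E2 cells; luciferase. Endpoint is per-concentration difference, S9-positive minus negative.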

The subject of a further test is DIO2 (gene 1734). Put plainly: CCTE_GLTED_hDIO2: CCTE's human Deiodinase 2 (DIO2) Inhibition Assay, Great Lakes Toxicology and Ecology Division (GLTED) Lab (AID 2284050; active = hit-call score of the fitted dose curve at least 0.9, where 1 is the maximum). In outline:
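Iodide released by human deiodinase 2 over 3 h with test chemical, measured spectrophotometrically via Sandell-Kolthoff cerium/arsenic reaction. Run n=3; inhibition referenced to DMSO.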

Another test has as its system DIO3 (gene 1735). In words: CCTE_GLTED_hDIO3: CCTE's human Deiodinase 3 (DIO3) Inhibition Assay, Great Lakes Toxicology and Ecology Division (GLTED) Lab (AID 2284055; active = hit-call score of the fitted dose curve at least 0.9, where 1 is the maximum;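 also: potency is for inhibition seen as loss of released iodide signal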). The procedure, abridged:
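Inhibition is read as reduced iodide release, measured spectrophotometrically by the Sandell-Kolthoff cerium/arsenic reaction. Adenovirus-expressed human DIO3 enzyme is exposed to chemical for 3 h, n=3 plates. Iodinated chemicals, nitrite, iron or thiocyanate may interfere.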

Test [17] is described as follows: CCTE_Deisenroth_AIME_384WELL_CTox_Inactive: Cytotoxicity Assessment (CTOX) in CCTE's 384-well Estrogen Receptor Transactivation Assay without AIME metabolic competence (metabolism negative), Deisenroth Lab (AID 2284039; active = hit-call score of the fitted dose curve at least 0.9, where 1 is the maximum;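 also: cell viability via live-cell protease substrate cleaved to fluorescent probe; cells exposed 24 h to medium preincubated 2 h with alginate-water beads without S9; loss of fluorescence signal means loss of viability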). The procedure, abridged: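 Metabolism-negative arm: chemicals (10-point, 0.002 - 200 uM) preincubated 2 h with alginate-water lids, medium moved onto VM7Luc4E2 cells for 24 h. Fluorescent live-cell protease readout; bidirectional curve fit.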

Molecules are shown by their SMILES. Inconclusive results are not listed. Where a structure was tested more than once in an assay, its records may differ in their call. Active and inactive are the calls of the source. The calls were made as follows, unless noted: active = hit-call score of the fitted dose curve at least 0.9, where 1 is the maximum; inactive = score below 0.9.

Chain of Estrogen receptor (Homo sapiens) (P03372 whole entry, looked up): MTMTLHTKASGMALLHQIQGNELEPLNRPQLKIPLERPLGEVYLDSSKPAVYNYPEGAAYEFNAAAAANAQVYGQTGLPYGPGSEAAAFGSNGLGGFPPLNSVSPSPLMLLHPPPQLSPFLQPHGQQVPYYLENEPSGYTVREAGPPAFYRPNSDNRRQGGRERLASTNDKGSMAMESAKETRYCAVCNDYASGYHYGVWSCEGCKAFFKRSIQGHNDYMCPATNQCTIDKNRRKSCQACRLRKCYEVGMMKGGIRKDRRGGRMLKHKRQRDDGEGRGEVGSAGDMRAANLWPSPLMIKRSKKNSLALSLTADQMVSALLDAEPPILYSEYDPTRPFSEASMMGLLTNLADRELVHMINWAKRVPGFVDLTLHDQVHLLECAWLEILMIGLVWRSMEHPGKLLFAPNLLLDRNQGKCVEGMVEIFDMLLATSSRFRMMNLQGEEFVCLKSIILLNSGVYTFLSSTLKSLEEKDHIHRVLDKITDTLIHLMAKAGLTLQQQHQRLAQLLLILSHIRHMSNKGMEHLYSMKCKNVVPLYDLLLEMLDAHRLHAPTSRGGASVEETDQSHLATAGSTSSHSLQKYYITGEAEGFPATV

For `CNS(=O)(=O)C(F)(F)C(F)(F)C(F)(F)C(F)(F)C(F)(F)C(F)(F)C(F)(F)C(F)(F)F`, the call in [1], in test [2], in test [3], in test [4], in [5] and in test [6] was inactive. The outcome in test [7], in test [8], in test [9], in test [10], in test [11] and in test [12] was inactive. The call in test [13] was inactive.

In the case of `O=C(c1ccccc1)c1ccc(O)cc1O`, the compound was called inactive in [14] and in [16]. For the same compound, the AC50 (usually the concentration giving half of the maximal activity seen) in test [15] is 40.3 µM (active).

Turning to `O=S(=O)(O)CCC(F)(F)C(F)(F)C(F)(F)C(F)(F)C(F)(F)C(F)(F)C(F)(F)C(F)(F)F`, the result in test [2], in test [4], in [5], in test [6], in test [7] and in [8] was inactive. Also, the call in test [9], in [10], in [11] and in test [12] was inactive.

On to `OCC1CCCO1` (stereo not drawn), for which the compound was called inactive in [15] and in [16].

`C=CC(=O)OCC(F)(F)C(F)(F)C(F)(F)COC(=O)C=C`: the AC50 in test [1] is 4.25 µM (active); in [3], 1.52 µM (active); in test [5] it was 3.86 µM (active); in test [7] it was 1.18 µM (active); in test [8], 4.61 µM (active); in the test with DIO2 (gene 1734), 26.3 µM (active). For the same compound, the AC50 was 5.18 µM (active) in [9]; 4.72 µM (active) in test [11]; 4.56 µM (active) in test [12]; 45.1 µM (active) with DIO3 (gene 1735); 5.84 µM (active) in test [13]. The compound was classed as inactive in [2], in [4], in test [6] and in [10].

In the case of `NC(O)(C(F)(F)F)C(F)(F)F`, the call in test [1], in [2], in test [3], in test [4], in test [5] and in test [6] was inactive. The compound was classed as inactive in test [7], in [8], in test [9], in test [10], in test [11] and in [12]. In test [13], the compound was called inactive. For the same compound, the AC50 in test [8] is 0.00434 µM (active).

For `C=C(C)C(=O)OCC(F)(F)C(F)(F)C(F)(F)C(F)F`, the AC50 with DIO2 (gene 1734) was 34 µM (active); with DIO3 (gene 1735), 14.2 µM (active).

For `CCN=c1cc2oc3cc(NCC)c(C)cc3c(-c3ccccc3C(=O)OCC)c-2cc1C`, the concentration at half-maximal activity (AC50) in the test with DIO2 (gene 1734) is 154 µM (active); in the test on DIO3 (gene 1735), 157 µM (active).

As to `CCCCCCCC/C=C\CCCCCCCC(=O)N(C)CC(=O)O`, the AC50 in test [14] is 124 µM (active); in the test on DIO2 (gene 1734), 55.6 µM (active); in the test on DIO3 (gene 1735) it was 22 µM (active). Also, the outcome in test [17] and in test [16] was inactive.

On to `CCCCCCCCCCCCC[N+](C)(C)Cc1ccccc1`, for which the AC50 is 22.2 µM (active) in the test on DIO2 (gene 1734) and 17 µM (active) with DIO3 (gene 1735).
